hcDAF-12 act = activators of H. contortus DAF-12 nuclear receptor. activation, % at 6.8 µM. 370,000 tested, 1.4% active. HEK293 hcDAF-12 lit1-tk-luc reporter, luminescence; 0% DMSO, 100% Δ7-dafachronic acid;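 active = activation above the mean of all tested compounds plus 3 SD, cut at about 5.5% in these data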;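 also: 100% = response to 3 µM Δ7-dafachronic acid high control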
ssDAF-12 act = S. stercoralis DAF-12 activation, primary screen | HEK293 ssDAF-12/GRIP1 lit1-tk-luc reporter, luminescence; % of 3 µM dafachronic acid response | activation, % at 6.8 µM | 370,000 tested, 1% active | AID 652126;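 active = activation above the mean over all tested compounds plus 3 SD, cut at about 0.9% in these data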;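 also: 0% = DMSO-only wells and 100% = 3 µM delta7-dafachronic acid wells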
DAX1 inh-1 = DAX1 (NR0B1) inhibition, primary screen; inhibition, % at 6.8 µM; HEK293T StAR-luciferase reporter, SF-1/DAX-1 repression relief; 370,000 tested, 1.1% active; AID 652010;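 active = inhibition above the mean over all tested compounds plus 3 SD, cut at about 3.6% in these data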;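 also: 0% = DAX-1 cells with DMSO and 100% = cells lacking DAX-1 with DMSO; higher inhibition means more luminescence from relief of DAX-1 repression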
hgDAF-12 ag = agonists of H. glycines DAF-12 nuclear receptor. activation, % at 6.8 µM. HEK293 GAL4-hgDAF12 UAS-luciferase reporter, agonist luminescence; normalized to butyrate control. AID 687014. 370,000 tested, 1.8% active;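 active = activation above a cutoff set at the mean of all screened compounds plus 3 SD, cut at about 10% in these data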;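 also: 0% = DMSO wells and 100% = sodium butyrate wells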
AHR act = human AHR activation; AID 2796; activation, % at 5 µM; AHR-responsive luciferase reporter cells, luminescence; 320,000 tested, 2.5% active; in the data active = activation above about 47%;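 also: 0% = vehicle wells and 100% = reference agonist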
DAX1 inh-2 = NR0B1 (DAX1) inhibition. P51843. HEK293 Gal4-DAX1 luciferase reporter, luminescence. inhibition, % at 6.75 µM. 340,000 tested, 0.99% active;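 active = inhibition above the mean over all tested compounds plus 3 SD, cut at about 4.2% in these data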;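 also: 0% = DAX1-transfected cells with DMSO and 100% = empty-vector control cells with DMSO; inhibition shows as a rise in luminescence from relieved DAX1 repression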
Target sequence (P51843 207-470 limits assumed): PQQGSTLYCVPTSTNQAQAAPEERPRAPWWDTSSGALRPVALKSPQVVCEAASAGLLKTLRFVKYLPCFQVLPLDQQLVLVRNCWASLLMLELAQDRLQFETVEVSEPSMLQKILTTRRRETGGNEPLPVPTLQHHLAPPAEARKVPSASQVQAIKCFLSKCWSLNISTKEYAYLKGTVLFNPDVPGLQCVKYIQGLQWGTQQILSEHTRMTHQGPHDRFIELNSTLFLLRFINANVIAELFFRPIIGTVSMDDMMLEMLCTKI
hgDAF12 conf = confirmation of H. glycines DAF-12 agonists | shares compounds with hgDAF-12 ag | HEK293 GAL4-hgDAF12 luciferase reporter, agonist mode; percent of butyrate response | activation, % at 6.8 µM | 3,300 tested, 80% active;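 active = mean activation over triplicate wells above the hit cutoff derived from the earlier primary screen, cut at about 11% in these data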;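 also: 0% = DMSO low control and 100% = 2 mM sodium butyrate high control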
LXR ag 2 = LXR-beta agonism as DAF-12 counter-screen; shares compounds with hgDAF-12 ag; HEK293 Gal4-LXR luciferase reporter, 24 h; activation, % at 6.8 µM; 3,300 tested, under 10 active; AID 743051;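 active = mean activation of the triplicate above a set limit carried over from the primary screen, none filed active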
An asterisk follows results filed as active; / = no result shown. Rows were chosen to be rich in hits. Some 5.7% of all compounds tested hit in one or more screens of this group.

SMILES	hcDAF-12 act	ssDAF-12 act	DAX1 inh-1	hgDAF-12 ag	AHR act	DAX1 inh-2	hgDAF12 conf	LXR ag 2
Cc1ccc2nc(-c3ccc(NC(=O)CSc4nccc(=O)[nH]4)cc3)sc2c1	5	0	2	14*	-10	2	12*	1
CC(C)(C)c1ccc(NC(=O)c2ccc(=O)[nH]n2)cc1	5	0	2	17*	9	5.6*	14*	1
Cc1ccc(NC(=O)c2ccc3ncsc3c2)cc1S(=O)(=O)N(C)C	4	0	3	20*	15	/	14*	1
c1ccc2c(c1)[nH]c1ccccc12	-1	-1	-1	2	-1	-1	/	/
c1coc(CNc2c3c(nc4ncnn24)CCCC3)c1	-2	-1	-1	-1	1	0	/	/
COc1ccc(CNC(=O)[C@H](NC(=O)C2CCN(C(=O)[C@@H](N)CCSC)CC2)C(C)C)cc1	-1	-1	0	-3	1	2	/	/
C[C@H]1[C@@H](OC(=O)NCc2cccs2)CC[C@@]23CCCN2C(=O)CCC[C@@H]13	2	-2	/	1	/	/	/	/
Cc1sc(NC(=O)C2C3CCC(O3)C2C(=O)O)nc1-c1ccc(CC(C)C)cc1 (stereo not drawn)	5	0	2	18*	4	2	10	0
O=C(O)c1cc(-c2cccs2)[nH]n1	0	0	0	15*	0	1	1	0
CN(C)CCCNc1cc(-c2ccccc2)nc2cc(-c3cccc(F)c3)nn12	0	0	0	2	0	1	/	/
CCN(CC)CCOC(=O)c1ccc(NC(=O)c2cn(-c3ccccc3)nc2-c2cccs2)cc1	4	0	3	15*	/	2	8	0
Cc1ccc(C2CC(c3ccco3)n3ncnc3N2)cc1 (stereo not drawn)	0	-2	-1	0	2	0	/	/
OCC#CCSc1nnc(-c2ccncc2)o1	0	-1	-1	3	0	2	/	/
CCn1ccc(C(=O)Nc2ccccc2Cl)n1	3	-1	4.3*	14*	3	1	15*	1
Cc1noc(C(=O)Nc2cccnc2Cl)c1Cl	0	0	0	-1	/	1	/	/
COc1ccc(NC(=S)Nc2ccccc2SC)c(OC)c1	2	0	0	6	6	2	/	/
COC(=O)c1ccc2nc(NC(=O)C(C)C)sc2c1	2	0	3	14*	40	1	15*	1
CCCc1cc2c(=O)c(-c3ccc4c(c3)OCCO4)coc2cc1OC(=O)c1ccco1	1	0	0	2	3	1	/	/
CCOc1ccccc1C(=O)N/N=C/c1coc2ccc(C)cc2c1=O	2	0	0	9	/	0	/	/
Cc1ccc(/C=C\c2nccc3c2[nH]c2ccccc23)cc1	4	1	4.5*	15*	51*	2	8	0
CCOC(=O)c1nn(-c2ccc([N+](=O)[O-])cc2)cc1O	0	-1	2	2	2	2	/	/
Cc1ccsc1/C=C1\Oc2cc(O)ccc2C1=O	3	0	4.5*	24*	/	2	6	0
Cc1ccc(CNC(=O)CCn2c(=O)oc3ccccc32)cc1	0	0	-1	13*	-3	0	1	0
Cc1ccc(CONC(=O)c2ccccc2Cl)cc1	1	0	1	6	/	0	/	/
Nc1nc(N)nc(-c2cccc(Br)c2)n1	1	0	4.2*	14*	/	3	11*	0
SMILES	hcDAF-12 act	ssDAF-12 act	DAX1 inh-1	hgDAF-12 ag	AHR act	DAX1 inh-2	hgDAF12 conf	LXR ag 2
Cc1ccc(C(=O)Cn2cnc3ccccc3c2=O)cc1C	4	-1	1	9	0	1	/	/
Clc1ccccc1OCc1nc(-c2ccncc2)no1	4	0	2	5	1	1	/	/
Cc1ccccc1N=C1C(=O)Nc2ccccc21	1	-1	1	1	/	1	/	/
Cc1ccc(-c2nc(-c3ccncc3)no2)cc1	4	0	1	15*	/	3	15*	1
O=C(NCCc1ccccc1)c1ccc(-c2cccnc2)c2ccoc12	1	1	4.3*	14*	/	/	11*	0
Cc1nc(C)c(-c2csc(Nc3ccc(S(N)(=O)=O)cc3)n2)s1	-4	-2	-1	-4	/	-1	/	/
O=C(NCc1ccccc1)c1cccc(COc2ccc3c(c2)CCC3)c1	3	-1	2	21*	-4	-4	17*	1
CCN1C(=O)[C@H]2[C@@H](c3ccc(C(F)(F)F)cc3)N[C@]3(CCCN(Cc4ccc(OC)cc4)C3=O)[C@H]2C1=O	-2	-1	2	0	/	-1	/	/
O=C(Nc1ccc(O)c(-c2nc3ccccc3s2)c1)c1cc(=O)c2ccccc2o1	0	-1	0	0	2	-1	/	/
Cc1nc2cc(C(=O)O)ccc2s1	3	0	2	15*	3	1	17*	1
COc1ccc(CNC(=O)c2ccc3c(c2)N(C)CCS3)cc1	-2	-1	0	7	37	1	/	/
Cn1c(=O)c2sccc2n2c(CCCC(=O)NCCc3ccccc3)nnc12	-2	-1	0	-2	-1	-1	/	/
CC(=O)c1ccc(OCc2cc(C(=O)N3CCN(c4ccccc4)CC3C)no2)cc1 (stereo not drawn)	6.1*	-1	3	21*	15	2	18*	1
CCOc1ccc(-c2n[nH]c(C(=O)NN)c2C)cc1	3	-1	1	16*	17	3	2	0
O=C(CSc1ccc(Cl)cc1)NNC(=O)c1cccnc1	0	-2	0	1	-1	0	/	/
O=C(N/N=C/c1ccccc1)c1[nH]ncc1Br	2	0	2	15*	7	4.2*	14*	0
O=C1C2C3C=CC(C4CC34)C2C(=O)N1/N=C/c1ccc([N+](=O)[O-])s1 (stereo not drawn)	-1	-1	0	6	11	1	/	/
O=C(COc1ccc(F)cc1Cl)N(Cc1nnc(-c2ccccc2Cl)o1)C1CC1	-1	-1	-1	-2	15	0	/	/
O=C(Nc1ccc(N2CCOCC2)cc1)c1nc2ccccc2s1	4	0	4.3*	18*	7	2	15*	1

Screening data from PubChem BioAssay.
